# A number with no mark means an inactive call.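 How the source made its calls: active = MAPPIT score above the 99th percentile of random reference set scores in the same batch; inactive = at or below it.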
# Experiments:
# Assay in all cases: MAPPIT interaction score (arbitrary units); higher = stronger binary interaction signal, active = hit call of the paper
# [1] = target: MESK2; settings: MAPPIT configuration: N-N; pair source set: DPIM
# [2] = target: MED8
# [3] = target: MED15; settings: MAPPIT configuration: N-N; pair source set: Finley_Y2H
# [4] = target: MagR; settings: MAPPIT configuration: N-N; pair source set: Lit-BS-16
# [5] = target: Polr1B; settings: MAPPIT configuration: N-N; pair source set: DPIM
# [6] = target: pav; settings: MAPPIT configuration: N-N; pair source set: DPIM
# [7] = target: Mkk4; settings: MAPPIT configuration: N-N; pair source set: DPIM
# [8] = target: Orai; settings: MAPPIT configuration: N-N; pair source set: DPIM
# [9] = target: Mettl14; settings: MAPPIT configuration: N-N; pair source set: DPIM
# [10] = target: Rnmt; settings: MAPPIT configuration: N-N; pair source set: DPIM
# [11] = target: Lmpt; settings: MAPPIT configuration: N-N; pair source set: Curagen_low_conf
# [12] = target: Pen; settings: MAPPIT configuration: N-N; pair source set: Finley_Y2H
# [13] = target: lwr; settings: MAPPIT configuration: N-N; pair source set: screen_1
# [14] = target: Lcp1; settings: MAPPIT configuration: N-N; pair source set: DPIM
# [15] = target: Lac; settings: pair source set: Lit-BM-16
# [16] = target: MAPk-Ak2; settings: MAPPIT configuration: N-N; pair source set: Curagen_high_conf
# [17] = target: Mpcp2; settings: MAPPIT configuration: N-N; pair source set: Lit-BS-16
# [18] = target: mod(mdg4); settings: MAPPIT configuration: N-N; pair source set: Lit-BS-16
# [19] = target: LTV1; settings: MAPPIT configuration: N-N; pair source set: screen_1
# [20] = target: MYPT-75D; settings: pair source set: Lit-BM-16
# [21] = target: Mbs; settings: MAPPIT configuration: N-N; pair source set: Lit-BM-16
# [22] = target: Nop17l; settings: MAPPIT configuration: N-N; pair source set: Lit-BM-16
# [23] = target: Tm1; settings: MAPPIT configuration: N-C; pair source set: Lit-BM-16
# [24] = target: Zasp66; settings: pair source set: Lit-BM-16
# [25] = target: elm; settings: MAPPIT configuration: N-N; pair source set: Lit-BS-16
# 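Further: HEK293T cells with Epo stimulation, STAT-responsive firefly luciferase reporter, fold induction versus unstimulated cells divided by the larger fold induction of two negative controls lacking either bait or prey.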
binder,measurement,setting,value
SdhB (protein) MLATEARQILSRVGSLVARNQMRAISNGTAQLEQQAQPKEAQEPQIKKFEIYRWNPDNAGEKPYMQTYEVDLRECGPMVLDALIKIKNEMDPTLTFRRSCREGICGSCAMNIGGTNTLACISKIDINTSKSLKVYPLPHMYVVRDLVPDMNNFYEQYRNIQPWLQRKNEAGEKKGKAQYLQSVEDRSKLDGLYECILCACCSTSCPSYWWNAEKYLGPAVLMQAYRWIIDSRDENSAERLNKLKDPFSVYRCHTIMNCTRTCPKGLNPGRAIAEIKKLLSGLASKPAPKLETAALHK,MAPPIT interaction score,[1],0.135
Trmt112 (protein) MKLSTYNFLTSVAIKGVKVGFPLKLTINKKEVVESEFNPTFVERILPKLDWSAVYGAAQVAELTEDIPAVQPENIVENELLLQKLHHLLFEIDVLEGQLECPETGRVFPISDGIPNMLLNEDEV,MAPPIT interaction score,"[2]; MAPPIT configuration: N-C, pair source set: screen_4",0.923
same,MAPPIT interaction score,"[2]; MAPPIT configuration: N-N, pair source set: Finley_Y2H",1.99
grp (protein) MAATLTEAGTGPAATREFVEGWTLAQTLGEGAYGEVKLLINRQTGEAVAMKMVDLKKHPDAANSVRKEVCIQKMLQDKHILRFFGKRSQGSVEYIFLEYAAGGELFDRIEPDVGMPQHEAQRYFTQLLSGLNYLHQRGIAHRDLKPENLLLDEHDNVKISDFGMATMFRCKGKERLLDKRCGTLPYVAPEVLQKAYHAQPADLWSCGVILVTMLAGELPWDQPSTNCTEFTNWRDNDHWQLQTPWSKLDTLAISLLRKLLATSPGTRLTLEKTLDHKWCNMQFADNERSYDLVDSAAALEICSPKAKRQRLQSSAHLSNGLDDSISRNYCSQPMPTMRSDDDFNVRLGSGRSKEDGGDRQTLAQEARLSYSFSQPALLDDLLLATQMNQTQNASQNYFQRLVRRMTRFFVTTRWDDTIKRLVGTIERLGGYTCKFGDDGVVTVSTVDRNKLRLVFKAHIIEMDGKILVDCRLSKGCGLEFKRRFIKIKNALEDIVLKGPTTWPIAIATNSVP,MAPPIT interaction score,[3],2.02
Hakai (protein) MDTEEVKRGRGRGRGTRARGRGRGRGRGRGKKIDDSSIADAAALAASSCAALEDSPGRLDASEDSVMQELDKDGELETPGALEEPLPHGALGAVAASGNMTPATQQPQVLQQVPPPVMSQTTISLSLARAVDMEADISQLEAPTFTTLSRGPPEPMLRLKWNHKVSLIGEKVLNPMIHCCDQCDKPILVYGRMIPCKHVFCLKCARAEPIKSCPRCTDKVLRVEQSGLGTVFMCTHGGSRYGSSGCRRTYLSQRDLQAHINHRHVAPQPPPLQPQPQLSAMAEQPKMTDLGGVGLGLELHKQRKLSESSVPISVSASIASRPVLSRLPLTGGVGNIGSIGSIPPPGSAAAAQNAIHGGHSTLTLANLTRINNANAQECHQGKASLHHTLKKGTPHQSESVADASYYSSVLASFGSAAGNPGSGPPGGGATAAAQPANPSGSHSAVGPGALIGGSTDAPTGGSSGNWQQSQYYR,MAPPIT interaction score,[4],2.01
same,MAPPIT interaction score,[5],0.0868
same,MAPPIT interaction score,[6],0.0448
porin (protein) MAPPSYSDLGKQARDIFSKGYNFGLWKLDLKTKTSSGIEFNTAGHSNQESGKVFGSLETKYKVKDYGLTLTEKWNTDNTLFTEVAVQDQLLEGLKLSLEGNFAPQSGNKNGKFKVAYGHENVKADSDVNIDLKGPLINASAVLGYQGWLAGYQTAFDTQQSKLTTNNFALGYTTKDFVLHTAVNDGQEFSGSIFQRTSDKLDVGVQLSWASGTSNTKFAIGAKYQLDDDASVRAKVNNASQVGLGYQQKLRDGVTLTLSTLVDGKNFNAGGHKIGVGLELEA,MAPPIT interaction score,[7],1.64
same,MAPPIT interaction score,[8],1.31
Hsp23 (protein) MANIPLLLSLADDLGRMSMVPFYEPYYCQRQRNPYLALVGPMEQQLRQLEKQVGASSGSSGAVSKIGKDGFQVCMDVSHFKPSELVVKVQDNSVLVEGNHEEREDDHGFITRHFVRRYALPPGYEADKVASTLSSDGVLTIKVPKPPAIEDKGNERIVQIQQVGPAHLNVKENPKEAVEQDNGNDK,MAPPIT interaction score,[9],1.35
same,MAPPIT interaction score,[10],1.27
prod (protein) MEKVEAVTVSNVDPYRRILNKVVSQLLLDKGAGQASNHSLETLTQMLQALIWEIGNSAHNYCELSGRTMPTVGDVSLALINMGISISNLDPYMRKETHVPIPLPPQQTQQRPLSLLQAGIKAPHPHYVPSYFPPMPDPHAYIRTPTHKQPVTEYEAIREKAACQKRDIEKALTKFLCKTTETNNLFPTEDNMFPLIACKPAFPPYAAALNPTDQVFDFEELEYHYLVANRTEDEPSKDDGEEGDSENEEMDGDKSKEEKPELDIKPNSNTNKAILENPNIDNPYLRAATLPKRSKNCPTPGTMPSRSLATTAPTIRTPSTLEITKTNL,MAPPIT interaction score,[11],2.19
same,MAPPIT interaction score,[12],0.326
same,MAPPIT interaction score,[13],-0.147
B52 (protein) MVGSRVYVGGLPYGVRERDLERFFKGYGRTRDILIKNGYGFVEFEDYRDADDAVYELNGKELLGERVVVEPARGTARGSNRDRYDDRYGGRRGGGGGRYNEKNKNSRSSSRYGPPLRTEYRLIVENLSSRVSWQDLKDYMRQAGEVTYADAHKQRRNEGVVEFASLSDMKTAIEKLDDTELNGRRIHLVEDRRGGRSGGGGGSGRGRSRSSSSRSRSRSRRRSRSRRSSHSRSKSRSRSKSRGGRSKSKSPVKSRSRSRSRSNKSRDVSKSKSKSHSRTRSRSPKRERDSRSRSRSVSKRESRSRSRSKSIHRDSRSRPPTVSFKSSFYKFTTMPFFCSDRSASAENKSRSRSRSRSASPKNGNASPDRNNESMDD,MAPPIT interaction score,[14],-0.142
Lac (protein) MWRPSISNCVWSTLLLAIFVQQTLAQRTPTISYITQEQIKDIGGTVEFDCSVQYAKEYNVLFLKTDSDPVFLSTGSTLVIKDSRFSLRYDPNSSTYKLQIKDIQETDAGTYTCQVVISTVHKVSAEVKLSVRRPPVISDNSTQSVVASEGSEVQMECYASGYPTPTITWRRENNAILPTDSATYVGNTLRIKSVKKEDRGTYYCVADNGVSKGDRRNINVEVEFAPVITVPRPRLGQALQYDMDLECHIEAYPPPAIVWTKDDIQLANNQHYSISHFATADEYTDSTLRVITVEKRQYGDYVCKATNRFGEAEARVNLFETIIPVCPPACGQAYIAGAEDVSATSFALVGILAALLFAR,MAPPIT interaction score,[15]; MAPPIT configuration: N-C,-0.593
same,MAPPIT interaction score,[15]; MAPPIT configuration: N-N,-0.017
p38b (protein) MSRKMAKFYKLDINRTEWEIPETYQNLQPVGQGAYGQVCKAVVRGTSTKVAIKKLARPFQSAVHAKRTYRELRLLKHMDHENVIGLLDVFHPGQPADSLDQFQQVYMVTHLMDADLNNIIRTQKLSDDHVQFLVYQILRGLKYIHSAGVIHRDLKPSNIAVNEDCELRILDFGLARPAESEMTGYVATRWYRAPEIMLNWMHYNQTADIWSVGCIMAELLTGRTLFPGTDHIHQLNLIMEVLGTPADEFMSRISSESARNYIRSLPVMPRRNFRDIFRGANPLAIDLLEKMLELDADKRITAEQALAHPYMEKYHDPTDEQTAALYDQSFEENELPVEKWREMVFSEVTAFKPTAAFAELLPKEQ,MAPPIT interaction score,[16],1.93
4E-T (protein) MDTSKISARYSKVDLLALRYEGKSRQRPQCSTRLELQTLGFWKINLNTAALTVSSAYSNQNKNRLSPEADNSSLICSNSSSISSRRAMRNRERANNYYQRFVPTDSLLISGEDKDKDALSHGQPYKLNIIDHRSISSSHLMPAFAKRRFVISKGSNSEESNEGINTCASKGKAASSPSRKGSELDTAETCLNFVQPDHDQCMSSSPTFSTSRQERRIGSGRLLPRSDNWDYKNEKTVEASIENEKETSPNGSGSTSSLNQHNQSQHRSRTFSGRLVERVPEVTDRRFQYDSKKSFDRQGINNRRISGKEPFSTQSRSKRGNSYLIHEEPEWFSAGPKSQLETIDLHGFEDLEKNEERSVTEDKNNQIQQLDKNLDAQASKDEASMRNSNDSLNFREVIPSDEKKHTDENVVTSIQNSTDLGHPNKNKPIQMQPSQNPESEFNFDAFLNMHPLDNSVLSNDETGKSDSKGTSRFSRWFRQKEAANNNEFPGFRESHAQEKRGIPSVKDLEAQMIKVDMRTDLINPIAGSLCQTVQMEKPIARDTEAFKKLLQQLGSQARQHHPCNDDCRTINLSNIANHVHLESKLHQKINDGHLQQPELSVNVPTMPTSSHVFLQKRLEIQHLIQRLHCGDVSHDFLEKELDNPSTPAATKDVIATVLNEYSHSKRNPVVTGDPNIFTQQSFLQPQSVHQHYSQELHSQNTANHTINQLISHGNSPTPLAFTPTSVLRKMTADKDTQSPSTYCQNPQYHVHQQNAKQVGTRENVLEPQLTATMAVQPRMILGGGNFAIGQNNQHLSPNMSQSRNQQVLKWTSGNMQMVHGKTFGRPILKGGLNSMPHSNSALPFTAHKIEMQPIHQPHLQQQQHRFKAVQSVESNLNTESVHQNITSPVGWHQLYMQHQQQHHHTRQQLSQRVIYGEMHRQSNPQMSPPVPGFSDSSDSGNVIKANSLTSPSYQRDERISSPTNQLAQWFSPELLAKASAGKLPLLNVNQALSLEEFERSIQHSSGVVHN,MAPPIT interaction score,[17],0.135
same,MAPPIT interaction score,[18],-0.246
bys (protein) MGKPKKANVATIKNVNLEKQITEGRVAKNKNKDKVKLRAEESANIDARSSQKILAAAKLQQLELDEENFPSLVTVKKVNFSLNDGHVKEDEEVNETDLMADLDMDEDDVAAFERFQQPAQEGKRTLHLSKMIMQKIQEKEADIHTKISDEGSLKIEEIDPKVKEMYEGVRDVLKRYRSGKIPKAFKIIPKLRNWEQILFITEPHNWSAAAMFQGTRIFCSVLSQAMAQRFYNLVLLPRVRDDLCEYKKLNMHLYNALKRALFKPAAFMKGIILPLLEGGDCTLREAIIFGSVVARSSIPVLHSSACLLKICEMAYSGANSIFIRYFLDKRYALPYRVVDAAVFHFLRFENDKRELPVLWHQSLLTFAQRYKNDISSEQRDALLQLLKKKSHFKITPDVRRELQAASCRDVEMMETDNGLAGQPAKMYTDADVEYEG,MAPPIT interaction score,[19],1.68
flw (protein) MGDFDLNVDSLIQRLLEMRSCRTGKQVQMTEAEVRGLCLKSREIFLQQPILLELEAPLIICGDIHGQYTDLLRLFEYGGFPPAANYLFLGDYVDRGKQSLETICLLLAYKIKYPENFFLLRGNHECASINRIYGFYDECKRRYNVKLWKTFTDCFNCLPVAAIIDEKIFCCHGGLSPDLQGMEQIRRLMRPTDVPDTGLLCDLLWSDPDKDVQGWGENDRGVSFTFGVDVVSKFLNRHELDLICRAHQVVEDGYEFFARRQLVTLFSAPNYCGEFDNAGGMMTVDDTLMCSFQILKPSEKKAKYLYSGMNSSRPTTPQRSAPMLATNKKK,MAPPIT interaction score,[20]; MAPPIT configuration: N-C,0.517
same,MAPPIT interaction score,[20]; MAPPIT configuration: N-N,-0.255
same,MAPPIT interaction score,[21],-0.0767
same,MAPPIT interaction score,[22],-0.464
same,MAPPIT interaction score,[23],1.19
same,MAPPIT interaction score,[24]; MAPPIT configuration: N-C,0.478
same,MAPPIT interaction score,[24]; MAPPIT configuration: N-N,0.558
same,MAPPIT interaction score,[25],-0.48
